For 21 compounds, growth inhibition, inhibition and outcome results are on record in PubChem BioAssay.

Unmarked numbers belong to inactive results. For part of these data: Potency and affinity values are given separately. Calls of active or inactive are those of the source. Unless noted, how the calls were made is not given here.

A short description of assay [1]: antimalarial activity against Dd2 strain (AID 2302;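 active means growth inhibition above 50% at the single 2 µM test dose, taken to imply half-maximal potency below 2 µM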;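 further: 0% = DMSO untreated growth and 100% = chloroquine plus artemisinin killed control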). Particulars: P. falciparum Dd2 in RBCs, LDH growth readout, 72 h; at 2 µM; stronger effect = higher value.
Assay [2] can be described thus: HepG2 cytotoxicity, primary screen, cytotoxicity control for P. falciparum antimalarial project, cell-based, ATP luminescence (AID 2303;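 active means inhibition above 50%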;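 further: 0% = DMSO wells and 100% = digitonin-killed cells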). As to conditions: HepG2 viability, 24-48 h, at 10 µM, stronger effect = higher value.
In assay [3] the target is L-lactate dehydrogenase (Plasmodium falciparum (isolate CDC / Honduras)) (UniProt Q27743). The experiment in a line: PfLDH activity inhibition – cell lysate, 3D7 strain, counter-screen for P. falciparum growth inhibition project (AID 2304).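 Further: 0% = vehicle and 100% = reference inhibitor.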 As to conditions: P. falciparum 3D7 crude extract, LDH APAD/NBT absorbance; at 2 µM; stronger effect = higher value. For orientation: The purpose of a counterscreen is to sort out artefacts and off-target activity.

A short description of assay [4]: inhibition of 3D7 malaria parasite growth – strain 3D7 (AID 2306).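 Further: 0% = DMSO wells and 100% = chloroquine plus artemisinin control wells.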 As to conditions: P. falciparum 3D7 erythrocytic growth, LDH absorbance, 72 h; at 2 µM; stronger effect = higher value.
Assay [5] addresses Calcium-dependent protein kinase 1 (Plasmodium falciparum (isolate 3D7)) (UniProt P62344). The experiment in a line: PfCDPK1 kinase inhibitors, biochemical, TCAMS library (AID 1159585; cut-off not given, nearly all actives have IC50 up to about 0.98 µM;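 further: inhibitors leave more ATP so luminescence rises with inhibition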). Particulars: recombinant PfCDPK1, Kinase-Glo ATP depletion luminescence. On the technique in general: In Kinase-Glo more light means more ATP remaining.
Assay [6] deals with Plasmodium falciparum protein kinase 6 (PK6, PF3D7_1337100) (UniProt Q8IDW1). The experiment in a line: PfPK6 kinase inhibitors, biochemical, TCAMS library (AID 1159586). Particulars: recombinant PfPK6, Kinase-Glo ATP depletion luminescence.
Assay [7] addresses Protein kinase 7 (PK7), Plasmodium falciparum 3D7 (PF3D7_0213400) (UniProt Q7YTF7). The experiment in a line: inhibition of Plasmodium PK7 catalytic activity – biochemical, TCAMS antimalarial set, Kinase-Glo luminescence (AID 1159587). As to conditions: recombinant PfPK7, Kinase-Glo ATP depletion luminescence.
Assay [8] has as its target Calcium-dependent protein kinase 4 (Plasmodium falciparum (isolate 3D7)) (UniProt Q8IBS5). The experiment in a line: PfCDPK4 kinase inhibitors, biochemical, TCAMS library (AID 1159588; cut-off not given, nearly all actives have IC50 up to about 0.91 µM). As to conditions: recombinant PfCDPK4, Kinase-Glo ATP depletion luminescence.

Sequence of Calcium-dependent protein kinase 1 (Plasmodium falciparum (isolate 3D7)) (P62344 whole entry, looked up): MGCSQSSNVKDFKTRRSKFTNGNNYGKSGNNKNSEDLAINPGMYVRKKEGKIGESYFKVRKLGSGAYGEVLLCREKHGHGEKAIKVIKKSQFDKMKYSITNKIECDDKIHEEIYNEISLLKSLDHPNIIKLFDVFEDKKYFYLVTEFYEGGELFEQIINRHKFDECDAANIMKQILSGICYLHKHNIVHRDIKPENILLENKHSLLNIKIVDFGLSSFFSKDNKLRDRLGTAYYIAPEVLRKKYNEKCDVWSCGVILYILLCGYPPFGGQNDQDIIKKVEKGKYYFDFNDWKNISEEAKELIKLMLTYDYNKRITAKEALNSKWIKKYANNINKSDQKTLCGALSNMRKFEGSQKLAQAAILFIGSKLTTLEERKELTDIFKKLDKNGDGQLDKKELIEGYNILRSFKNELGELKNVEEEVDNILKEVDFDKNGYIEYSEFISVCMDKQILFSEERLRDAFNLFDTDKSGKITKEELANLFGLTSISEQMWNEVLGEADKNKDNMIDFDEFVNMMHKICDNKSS
Sequence of Protein kinase 7 (PK7), Plasmodium falciparum 3D7 (PF3D7_0213400) (Q7YTF7 1-343): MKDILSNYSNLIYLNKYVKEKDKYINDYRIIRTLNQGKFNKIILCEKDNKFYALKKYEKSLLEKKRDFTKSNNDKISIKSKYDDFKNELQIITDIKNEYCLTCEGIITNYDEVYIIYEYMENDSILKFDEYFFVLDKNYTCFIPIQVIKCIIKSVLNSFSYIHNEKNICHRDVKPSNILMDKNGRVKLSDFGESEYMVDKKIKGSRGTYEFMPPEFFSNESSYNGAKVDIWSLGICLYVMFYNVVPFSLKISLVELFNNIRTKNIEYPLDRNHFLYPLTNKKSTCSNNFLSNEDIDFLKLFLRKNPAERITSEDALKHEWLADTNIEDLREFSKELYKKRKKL
Sequence of L-lactate dehydrogenase (Plasmodium falciparum (isolate CDC / Honduras)) (Q27743 whole entry, looked up): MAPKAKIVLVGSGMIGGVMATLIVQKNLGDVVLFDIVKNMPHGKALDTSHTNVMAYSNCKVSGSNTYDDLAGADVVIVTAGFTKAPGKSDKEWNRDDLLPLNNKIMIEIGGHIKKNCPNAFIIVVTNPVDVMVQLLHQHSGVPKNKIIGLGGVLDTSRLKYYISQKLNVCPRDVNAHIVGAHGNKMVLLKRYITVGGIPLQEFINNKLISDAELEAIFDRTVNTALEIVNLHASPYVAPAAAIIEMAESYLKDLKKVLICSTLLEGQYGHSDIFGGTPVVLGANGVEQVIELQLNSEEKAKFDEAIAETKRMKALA
Sequence of Plasmodium falciparum protein kinase 6 (PK6, PF3D7_1337100) (Q8IDW1 1-305): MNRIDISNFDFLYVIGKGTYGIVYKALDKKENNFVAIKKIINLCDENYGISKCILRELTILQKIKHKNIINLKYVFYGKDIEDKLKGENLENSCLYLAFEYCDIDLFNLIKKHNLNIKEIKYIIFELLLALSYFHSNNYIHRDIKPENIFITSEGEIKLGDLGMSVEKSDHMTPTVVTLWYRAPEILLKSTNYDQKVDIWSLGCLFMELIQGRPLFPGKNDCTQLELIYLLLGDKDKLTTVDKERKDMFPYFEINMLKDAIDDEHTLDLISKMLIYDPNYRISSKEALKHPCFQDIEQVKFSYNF
Sequence of Calcium-dependent protein kinase 4 (Plasmodium falciparum (isolate 3D7)) (Q8IBS5 whole entry, looked up): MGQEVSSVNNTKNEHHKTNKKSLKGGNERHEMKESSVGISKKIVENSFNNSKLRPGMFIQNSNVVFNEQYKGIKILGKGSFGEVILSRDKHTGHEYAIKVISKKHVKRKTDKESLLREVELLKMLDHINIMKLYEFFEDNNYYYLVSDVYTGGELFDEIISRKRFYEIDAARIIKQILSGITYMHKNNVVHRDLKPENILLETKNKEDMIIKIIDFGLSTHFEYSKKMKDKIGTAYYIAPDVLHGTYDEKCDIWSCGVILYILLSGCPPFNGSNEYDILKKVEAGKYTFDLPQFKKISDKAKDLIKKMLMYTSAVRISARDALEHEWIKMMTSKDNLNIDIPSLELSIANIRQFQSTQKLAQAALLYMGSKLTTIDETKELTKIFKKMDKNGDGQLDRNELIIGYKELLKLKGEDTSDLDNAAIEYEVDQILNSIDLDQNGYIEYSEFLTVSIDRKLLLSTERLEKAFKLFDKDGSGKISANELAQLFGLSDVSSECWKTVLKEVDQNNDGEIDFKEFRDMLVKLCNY

A word on the inhibition: it is the relative decrease from the control value, in per cent. As for `CCOc1ccc2nc(C)cc(NN=Cc3ccccc3)c2c1`, the growth inhibition is 8% in assay [1] and 96% (active) in assay [4]. Further, the values for the inhibition in assay [2] and in assay [3] were 5% and -3%, respectively. The result in assay [5], in assay [6], in assay [7] and in assay [8] was inactive.

As for `CCCCc1cc(NCC)nc(Nc2ccc(OC)cc2)n1`, the growth inhibition in assay [1] was 32%; in assay [4], 85% (active). Further, the inhibition in assay [2] is 30%; in assay [3] it was -4%. In addition, the result in assay [5], in assay [6], in assay [7] and in assay [8] was inactive.

Regarding `Cc1[nH]c(C)c(Cc2ccc(Oc3ccc(OC(F)(F)F)cc3)cc2)c(=O)c1Br`, the growth inhibition was 87% (active) in assay [1] and 96% (active) in assay [4]. Also, the inhibition in assay [2] was 29%; in assay [3] it was -1%. The outcome in assay [5], in assay [6], in assay [7] and in assay [8] was inactive.

In the case of `CC(CCCC(=O)Nc1ccc(CC(C)NCCc2cccc(Cl)c2)cc1)NCCc1cccc(Cl)c1` (stereo not drawn), the growth inhibition in assay [1] was 14%; in assay [4] it was 101% (active). The values for the inhibition in assay [2] and in assay [3] were 98% (active) and -3%, respectively. In addition, the outcome in assay [5], in assay [6], in assay [7] and in assay [8] was inactive.

Take `Cc1cc(=O)c(-c2ccc(OCCSc3ccc(C(F)(F)F)cn3)cc2)c(C)[nH]1`: the growth inhibition in assay [1] is 96% (active); in assay [4], 97% (active). In addition, the inhibition in assay [2] is 2%; in assay [3] it was 7%. The result in assay [5], in assay [6], in assay [7] and in assay [8] was inactive.

With `O=C(NCCN1CCCC1)c1ccc(-c2cccc(-c3nc4ccc(F)cc4[nH]3)c2)cc1`, the growth inhibition in assay [1] was 2%; in assay [4], 100% (active). Moreover, the inhibition in assay [2] was 29%; in assay [3], 1%. The result in assay [5], in assay [6], in assay [7] and in assay [8] was inactive.

Take `Cc1nnc2c(NC(=O)/C=C/c3ccc(OC(F)(F)F)cc3)cc3cc(Cl)ccc3n12`: the growth inhibition was 99% (active) in assay [1] and 94% (active) in assay [4]. Moreover, the inhibition in assay [2] is 19%; in assay [3], 4%. The result in assay [5], in assay [6], in assay [7] and in assay [8] was inactive.

Turning to `Cc1cc(N(C)C2CCN(CC3CCCCC3)C2)nc(Nc2ccc(Cl)cc2)n1` (stereo not drawn), the growth inhibition in assay [1] was 35%; in assay [4], 98% (active). The inhibition in assay [2] was -3%; in assay [3], -5%. The result in assay [5], in assay [6], in assay [7] and in assay [8] was inactive.

For the compound `Cn1c(=O)n(C)c2cc(CNCCNc3ccnc4cc(Cl)ccc34)ccc21`, the growth inhibition was 96% (active) in assay [1] and 101% (active) in assay [4]. Further, the inhibition in assay [2] is 17%; in assay [3], -1%. In addition, the result in assay [5], in assay [6], in assay [7] and in assay [8] was inactive.

Regarding `COCC(C)n1c(SCC(=O)Nc2cc(C(F)(F)F)ccc2Cl)nc2ccccc2c1=O` (stereo not drawn), the growth inhibition was 96% (active) in assay [1] and 97% (active) in assay [4]. In addition, the values for the inhibition in assay [2] and in assay [3] were 3% and 6%, respectively. For the same compound, the result in assay [5], in assay [6], in assay [7] and in assay [8] was inactive.

On to `CNCCNCc1ccc(-c2ccc(-c3nc4c(C)cccc4[nH]3)s2)cc1`, for which the results for the growth inhibition in assay [1] and in assay [4] were 26% and 97% (active), respectively. The figures for the inhibition in assay [2] and in assay [3] were 16% and 5%, respectively. For the same compound, the result in assay [5], in assay [6], in assay [7] and in assay [8] was inactive.

In the case of `COc1ccc(-c2ccc(CNC3Cc4ccccc4C3)cc2)cc1S(=O)(=O)NCCN1CCCC1`, the growth inhibition was 99% (active) in assay [1] and 100% (active) in assay [4]. In addition, the inhibition in assay [2] was 30%; in assay [3], 3%. Also, the outcome in assay [5], in assay [6], in assay [7] and in assay [8] was inactive.

For the compound `Cc1ccc2nc(-c3ccc(C=CC(=O)NC4CCN(Cc5ccccc5)CC4)cc3)[nH]c2c1`, the growth inhibition in assay [1] was 92% (active); in assay [4], 101% (active). Besides, the inhibition was 9% in assay [2] and -1% in assay [3]. The outcome in assay [5], in assay [6], in assay [7] and in assay [8] was inactive.

For `NC(=O)N1CCN(Cc2ccc(Br)cc2)CC1`, the growth inhibition was 0% in assay [1] and 96% (active) in assay [4]. Also, the inhibition in assay [2] was 83% (active); in assay [3], -5%. Further, the result in assay [5], in assay [6], in assay [7] and in assay [8] was inactive.

As for `O=C(Cn1c(CCc2cccc(F)c2F)cc(=O)c2cccnc21)N(CCn1ccnc1)Cc1ccc(-c2ccc(C(F)(F)F)cc2)cc1`, the growth inhibition in assay [1] is 62% (active); in assay [4], 99% (active). For the same compound, the inhibition is 39% in assay [2] and 0% in assay [3]. In addition, the result in assay [5], in assay [6], in assay [7] and in assay [8] was inactive.

For the compound `CN1CCC(C(=O)Nc2cccc(-c3ccc(-c4nc5ccc(F)cc5[nH]4)cc3)c2)CC1`, the growth inhibition in assay [1] was 51% (active); in assay [4] it was 100% (active). The inhibition in assay [2] was 12%; in assay [3] it was 3%. For the same compound, the result in assay [5], in assay [6], in assay [7] and in assay [8] was inactive.

As to `O=C(/C=C/c1ccc(Cl)c(Cl)c1)NCCCCCCN1CCN(C(=O)Nc2ccc(Cl)c(Cl)c2)CC1`, the values for the growth inhibition in assay [1] and in assay [4] were 0% and 88% (active), respectively. Moreover, the inhibition in assay [2] is 23%; in assay [3] it was -1%. The outcome in assay [5], in assay [6], in assay [7] and in assay [8] was inactive.

With `CCNc1cc(C(=O)N[C@@H](Cc2ccccc2)[C@H](O)CNCCc2ccccc2)cc(N2CCCCS2(=O)=O)c1`, the growth inhibition is 91% (active) in assay [1] and 98% (active) in assay [4]. The inhibition in assay [2] was 14%; in assay [3], 7%. Also, the outcome in assay [5], in assay [6], in assay [7] and in assay [8] was inactive.

As for `Cc1cc(NC(=O)c2cc(S(=O)(=O)N3CCCCC3)ccc2C)no1`, the growth inhibition in assay [1] was 29%; in assay [4] it was 95% (active). For the same compound, the inhibition in assay [2] and in assay [3] was -7% throughout. The result in assay [5], in assay [6], in assay [7] and in assay [8] was inactive.

Take `Clc1ccc(Cl)c2[nH]c(CNCCCNc3nc4ccccc4[nH]3)cc12`: the growth inhibition in assay [1] was 39%; in assay [4], 100% (active). Also, the inhibition in assay [2] is 88% (active); in assay [3], -6%. For the same compound, the result in assay [5], in assay [6], in assay [7] and in assay [8] was inactive.

Consider `CCCc1c(Cl)cc(CNCCCNc2nc3ccncc3[nH]2)cc1Cl`, for which the growth inhibition in assay [1] was -5%; in assay [4], 98% (active). In addition, the inhibition in assay [2] is 23%; in assay [3] it was -5%. Besides, the result in assay [5], in assay [6], in assay [7] and in assay [8] was inactive.
